Screens: PubChem BioAssay, National Center for Advancing Translational Sciences (NCATS)
Hits are enriched below; roughly 2.4% of the tested compounds scored in any of these assays.
POLI inh: DNA polymerase iota (human) inhibition; Q9UNA4; Pol iota fluorescent replication assay, 10 min; 390,000 compounds, 1% hits; Potency, µM (titrated, usually from 115 µM), usual class: inhibitors
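Pol iota at 10 nM preincubated 15 min with compounds at room temperature; reaction started with fluorescent substrate, 50 nM final. Fluorescence read kinetically at 0 and 10 min; buffer-only wells as negative control.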
FEN1 inh: blocks human flap endonuclease 1; P39748; Recombinant FEN1 flap cleavage, fluorescence, 15 min; Potency, µM (titrated, usually from 114 µM), usual class: inhibitors; 390,000 compounds, 0.35% hits; further: nearly all actives have a fitted effect of over 65% in size
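Potency values derive from four-parameter Hill fits of normalized qHTS data. The reaction used 10 nM FEN1 preincubated 15 min at room temperature with compound, then 50 nM DNA substrate, read at 0 and 15 min.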
Pol beta inh: blocks human DNA polymerase beta activity; 340,000 compounds, 1.3% hits; P06746; Pol beta primer extension/strand displacement, fluorescence kinetic; Potency, µM (highest dose often 114 µM), usual class: inhibitors
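Human Pol beta at 10 nM; strand-displacement substrate 50 nM final. Compound exposure 15 min at room temperature before start, reaction 10 min at room temperature.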
Pol kappa inh-1: DNA polymerase kappa (human) inhibition; 400,000 compounds, 0.53% hits; purified Pol kappa, fluorescent DNA synthesis assay, 10 min; Potency, µM (series often up to 107 µM), hits mostly inhibitors; Q9UBT6; AID 588579
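Inhibition of 10 nM Pol kappa is measured by a fluorescent read-out at 0 and 10 min following addition of 50 nM substrate (final), with a 15-min room-temperature compound preincubation.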
Pol eta inh-1: DNA polymerase eta (human) inhibition. Potency, µM (doses to about 114 µM), hits mostly inhibitors. recombinant Pol eta, fluorescent DNA replication assay. AID 588591. 390,000 compounds, 1.2% hits
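Pol eta at 10 nM preincubated with compounds 15 min at room temperature; reaction started with fluorescent substrate (50 nM final) and read kinetically at 0 and 10 min.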
WRN inhibitor: inhibitors of human WRN helicase | Q14191 | WRN helicase unwinding, fluorescent forked duplex, kinetic | Potency, µM (top dose mostly 114 µM), actives largely listed as inhibitors | 360,000 compounds, 0.46% hits | AID 651768; further: nearly all actives have a fitted effect of over 55% in size
Target sequence (Q14191 whole entry, looked up): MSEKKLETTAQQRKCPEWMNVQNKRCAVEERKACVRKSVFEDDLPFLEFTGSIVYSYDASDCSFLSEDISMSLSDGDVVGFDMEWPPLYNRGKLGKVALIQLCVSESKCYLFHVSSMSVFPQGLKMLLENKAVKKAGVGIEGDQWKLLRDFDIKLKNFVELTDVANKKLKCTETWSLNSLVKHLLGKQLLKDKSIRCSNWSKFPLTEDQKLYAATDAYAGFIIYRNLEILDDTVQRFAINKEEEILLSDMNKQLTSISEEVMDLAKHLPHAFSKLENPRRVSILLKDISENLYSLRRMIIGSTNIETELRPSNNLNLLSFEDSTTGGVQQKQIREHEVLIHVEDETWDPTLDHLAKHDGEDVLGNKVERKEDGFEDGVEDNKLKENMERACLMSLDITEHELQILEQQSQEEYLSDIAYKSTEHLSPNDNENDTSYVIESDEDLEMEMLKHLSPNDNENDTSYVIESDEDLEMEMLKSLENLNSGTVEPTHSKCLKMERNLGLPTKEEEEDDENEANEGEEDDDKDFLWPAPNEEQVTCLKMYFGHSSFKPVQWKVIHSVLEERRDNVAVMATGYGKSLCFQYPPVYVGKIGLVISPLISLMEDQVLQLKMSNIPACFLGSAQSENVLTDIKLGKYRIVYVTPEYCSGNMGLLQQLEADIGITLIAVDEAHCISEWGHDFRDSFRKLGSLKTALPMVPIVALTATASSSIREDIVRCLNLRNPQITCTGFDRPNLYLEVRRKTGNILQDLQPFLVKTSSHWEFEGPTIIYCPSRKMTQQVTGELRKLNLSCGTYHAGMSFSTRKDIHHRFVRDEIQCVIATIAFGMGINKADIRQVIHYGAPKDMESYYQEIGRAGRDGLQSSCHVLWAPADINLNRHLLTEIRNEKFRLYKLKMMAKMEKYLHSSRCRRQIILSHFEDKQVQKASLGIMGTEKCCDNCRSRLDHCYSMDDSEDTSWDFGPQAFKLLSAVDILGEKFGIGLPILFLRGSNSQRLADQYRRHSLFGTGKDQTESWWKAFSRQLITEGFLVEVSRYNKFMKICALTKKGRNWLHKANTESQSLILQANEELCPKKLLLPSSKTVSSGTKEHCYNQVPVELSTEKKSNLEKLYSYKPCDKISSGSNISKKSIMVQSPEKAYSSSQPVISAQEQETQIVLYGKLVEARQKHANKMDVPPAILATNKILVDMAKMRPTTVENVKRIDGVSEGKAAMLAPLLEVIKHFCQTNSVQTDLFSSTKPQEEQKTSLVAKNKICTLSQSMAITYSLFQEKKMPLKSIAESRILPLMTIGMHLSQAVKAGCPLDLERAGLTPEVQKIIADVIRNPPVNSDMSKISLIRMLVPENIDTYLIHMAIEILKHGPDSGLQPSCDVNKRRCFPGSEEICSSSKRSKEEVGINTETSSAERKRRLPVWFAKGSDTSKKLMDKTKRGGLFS
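Fluorescence dequenching readout, ex 525 nm/em 598 nm, kinetic mode: forked duplex DNA (100 nM final) with adjacent fluorophore and quencher unwound by WRN (20 nM final) with 2 mM ATP. Compound preincubation 15 min, room temperature.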
Pol kappa inh-2: confirmation of human DNA polymerase kappa inhibitors. 920 compounds, 76% hits. Potency, µM, hits mostly inhibitors. shares compounds with Pol eta inh-1. purified Pol-kappa, fluorescent strand-displacement substrate. AID 720501
Pol eta inh-2: confirmation of human DNA polymerase eta inhibitors; AID 720502; 2,600 compounds, 64% hits; Potency, µM, hits mostly inhibitors; shares compounds with Pol eta inh-1; Pol eta primer extension, TAMRA/BHQ fluorescence, 10 min
Numbers stand for hits; [ ] = dose if it differs, or a comment. The call rests on the fitted dose curve; in most records, active means well fitted curve in the direction sought with a large enough effect; inconclusive means small, poorly fitted or top-dose-only effect, or another doubt; inactive means no such curve, though single readings can be large; an effect the other way counts as inactive or inconclusive.

What do the screens show for `Cc1ccc(C)c(NC(=O)CSc2ncnc3nc[nH]c23)c1`?
POLI inh: inconclusive; FEN1 inh: inactive; Pol beta inh: inactive; Pol kappa inh-1: inactive; Pol eta inh-1: inactive; WRN inhibitor: inactive

How did CC1(C)OC(C)(C)/C(=C/Nc2ccc(O)cc2)C1=O do in these assays?
POLI inh: inconclusive; FEN1 inh: inactive; Pol beta inh: inconclusive; Pol kappa inh-1: inactive; Pol eta inh-1: 18µM; WRN inhibitor: inactive; Pol kappa inh-2: inconclusive; Pol eta inh-2: inconclusive

Results for Cc1ccccc1Cn1c(=O)n(CC2CCC(C(=O)N3CCC(C)CC3)CC2)c(=O)c2sccc21 (centres undefined) ?
POLI inh: inactive; FEN1 inh: inactive; Pol beta inh: inactive; Pol kappa inh-1: inactive; Pol eta inh-1: inactive

How did COc1ccc(/C=C2\SC(=S)N(CCCC(=O)NNC(=O)c3ccccc3O)C2=O)cc1 do in these assays?
POLI inh: inactive; FEN1 inh: inactive; Pol beta inh: inactive; Pol kappa inh-1: inactive; Pol eta inh-1: inactive; WRN inhibitor: inactive

How did CCC(C)NC(=O)c1ccc2nc(Cc3ccccc3)oc2c1 (centres undefined) do in these assays?
POLI inh: inactive; FEN1 inh: inactive; Pol beta inh: inactive; Pol kappa inh-1: inactive; Pol eta inh-1: inactive

What do the screens show for `CCCCNC(=S)N1CCN(C(c2ccccc2)c2ccccc2)CC1`?
POLI inh: inactive; FEN1 inh: inactive; Pol beta inh: inactive; Pol kappa inh-1: inactive; Pol eta inh-1: inactive; WRN inhibitor: inactive

What do the screens show for `O=C(O)C(c1ccccc1)N1C(=O)/C(=C/c2cccs2)SC1=S` (centres undefined)?
POLI inh: inconclusive; FEN1 inh: inactive; Pol beta inh: inactive; Pol kappa inh-1: inactive; Pol eta inh-1: inactive; WRN inhibitor: inactive

How did O=C1OC(c2ccc(Br)cc2)=N/C1=C\c1ccco1 do in these assays?
POLI inh: inactive; FEN1 inh: inactive; Pol beta inh: inactive; Pol kappa inh-1: inactive; Pol eta inh-1: inactive; WRN inhibitor: inactive

What do the screens show for `O=C(c1ccco1)N1CCN(C2CN(Cc3ccccc3)S(=O)(=O)C2)CC1` (centres undefined)?
WRN inhibitor: inactive

Results for CCc1ccc(OCC(=O)N/N=C\c2ccco2)c([N+](=O)[O-])c1 ?
POLI inh: 20µM; FEN1 inh: inactive; Pol beta inh: inconclusive; Pol kappa inh-1: 79µM; Pol eta inh-1: inconclusive; WRN inhibitor: inconclusive; Pol eta inh-2: inconclusive

What do the screens show for `COC(=O)c1ccc2nc(C)cc(Nc3ccccc3C)c2c1`?
POLI inh: inactive; FEN1 inh: inactive; Pol beta inh: inactive; Pol kappa inh-1: inactive; Pol eta inh-1: inactive; WRN inhibitor: inactive

What do the screens show for `Cn1nc([N+](=O)[O-])c(C(C#N)c2ccccn2)c(Cl)c1=O` (centres undefined)?
POLI inh: inconclusive; FEN1 inh: inactive; Pol beta inh: inactive; Pol kappa inh-1: inactive; Pol eta inh-1: inactive; WRN inhibitor: inactive

What do the screens show for `O=C(c1cc(-c2ccco2)on1)N1CCCc2ccccc21`?
POLI inh: inconclusive; FEN1 inh: inactive; Pol beta inh: 35.5µM; Pol kappa inh-1: 79.4µM; Pol eta inh-1: 79.4µM; WRN inhibitor: inactive; Pol eta inh-2: inconclusive

Results for Nc1c(C(=O)Nc2cccc(C(=O)O)c2)sc2nc3c(cc12)CCCC3 ?
POLI inh: inactive; FEN1 inh: inactive; Pol beta inh: inactive; Pol kappa inh-1: inactive; Pol eta inh-1: inconclusive; WRN inhibitor: inactive[11.6 µM]; Pol kappa inh-2: 21; Pol eta inh-2: inconclusive

Results for O=C(OCCOCCO)c1ccccc1Nc1cccc(C(F)(F)F)c1 ?
Pol kappa inh-1: inactive[12 µM]

How did Cc1ccc(S(=O)(=O)NN2C(=O)/C(=C\c3ccc(Cl)cc3)SC2=S)cc1 do in these assays?
POLI inh: inconclusive; FEN1 inh: inconclusive; Pol beta inh: inactive; Pol kappa inh-1: inactive; Pol eta inh-1: 39.8µM; WRN inhibitor: inconclusive; Pol eta inh-2: 23.9
